Shown are actives, neighbours in structure and some others; about 27% of the full set was active somewhere.
sEH inh: inhibitors of human soluble epoxide hydrolase. recombinant human sEH enzymatic activity assay. inhibition, % at 2 µM. 0.34% of 91,000 active; in the data active = inhibition above about 80%
CYP2C9 activ: increases human cytochrome P450 2C9 activity; 1.4% of 96,000 active; activation factor at 5 µM; recombinant CYP2C9, luciferin-H conversion, luminescence; hits give high values; factor 1 = untreated enzyme, 0 = blocked; P11712;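 active = activation factor of 2 or more for CYP2C9 at a 5 µM dose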;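 note: 0 = sulfaphenazole-blocked wells and 1 = vehicle-only wells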
Target sequence (P11712 whole entry, looked up): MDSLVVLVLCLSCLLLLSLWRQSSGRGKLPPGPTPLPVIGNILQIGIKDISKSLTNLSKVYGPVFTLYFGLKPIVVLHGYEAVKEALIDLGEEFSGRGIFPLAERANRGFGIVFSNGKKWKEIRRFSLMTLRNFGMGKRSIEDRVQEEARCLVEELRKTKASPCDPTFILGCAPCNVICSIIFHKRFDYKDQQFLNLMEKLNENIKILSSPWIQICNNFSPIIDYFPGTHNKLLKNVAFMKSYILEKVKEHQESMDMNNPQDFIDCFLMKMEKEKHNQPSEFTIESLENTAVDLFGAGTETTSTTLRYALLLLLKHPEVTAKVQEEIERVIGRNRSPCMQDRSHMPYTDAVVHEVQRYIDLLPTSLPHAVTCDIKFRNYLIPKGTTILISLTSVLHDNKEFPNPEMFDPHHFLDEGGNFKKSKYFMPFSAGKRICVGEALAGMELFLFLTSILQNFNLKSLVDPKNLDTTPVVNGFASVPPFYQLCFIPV
CYP2C19 inh: human CYP2C19 inhibition; CYP2C19 Supersomes, luciferin-H EGE luminescence, 30 min; inhibition, % at 5 µM; 21% of 96,000 active; AID 778;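 active = CYP2C19 inhibition above a set limit at 5 µM in the primary screen, cut at about 50% in these data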;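 note: plate controls were negative control wells for no effect and 2.5 mM tranylcypromine positive control for full effect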
CYP2C19 activ: activators of human cytochrome P450 2C19 | recombinant CYP2C19, luciferin-H EGE luminescence; hits give high values; 0 = fully inhibited enzyme, 1 = untreated enzyme | activation factor at 5 µM | 96,000 tested, under 10 active | AID 1025;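 active = activation factor of at least 2 at 5 µM in the primary screen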;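 note: 0 = wells with 2.5 mM tranylcypromine and 1 = vehicle-only wells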
CYP2C9 inh: human CYP2C9 inhibition; AID 777; inhibition, % at 5 µM; CYP2C9 Supersomes, luciferin-H conversion, luminescence; 20% of 96,000 active; P11712;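 active = blocking of liver enzyme CYP2C9 beyond about 50% at 5 µM, limit read from the data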
sEH act: increases human soluble epoxide hydrolase activity. P34913. purified human sEH enzymatic activity, activator screen. activation, % at 2 µM. 0.04% of 91,000 active. AID 717; in the data active = activation above about 37%
* marks the source's active call; other numbers are inactive results; x = no result shown.

SMILES	sEH inh	CYP2C9 activ	CYP2C19 inh	CYP2C19 activ	CYP2C9 inh	sEH act
CC(=O)c1cccc(NC(=O)c2cc3nc(C)cc(C)n3n2)c1	-2.4	1	-2.9	1	-0.6	4.9
Nc1ccc(Sc2cnn(-c3ccccc3)c(=O)c2Cl)cc1	-13.5	0.1	99.4*	0	91.3*	16.5
CCN1C(=O)c2cccc3c(S(=O)(=O)Nc4ccc(OC)cc4OC)ccc1c23	0.5	0	77.9*	0.2	95.7*	-0.1
COCCn1cnnc1SCC(=O)Nc1ccccc1C(=O)Nc1ccc2c(c1)OCO2	6.8	0.1	57.5*	0.4	93.5*	-5.3
CCOC(=O)CN(C(=O)CSc1nnc(COc2ccc(OC)cc2)n1C)c1ccccc1	-12.3	0.6	-7.8	1.1	35.1	13.8
O=C(CN(CCc1ccccc1)C(=O)CN1C(=O)COc2ccccc21)NCc1ccco1	-13.2	0.7	36.5	0.6	30.2	12.1
O=C(CCCOc1ccccc1)N1CCc2ccccc2C1	-3.1	0.5	82.7*	0.2	49.6	0.5
CCOC(=O)c1ccc2cccc(C)n2c1=O	11.1	0.3	87.5*	0.1	74.4*	-9.2
Cc1ccc(NC2=NCC(=O)N2CCc2ccccc2)cc1C	1.9	0.5	98.0*	0	49.9	1.7
O=c1[nH]n(-c2ccc(Cl)cc2)c2ncccc12	-0.9	1.1	-3.7	1	-5.2	3.8
Cn1c(Cn2nnc3ccccc32)nnc1SCC(=O)N1c2ccccc2CCc2ccccc21	x	0.4	40.2	0.6	63.5*	x
Cc1nn(C(C)(C)C)c(OC(=O)c2ccc(Br)o2)c1Sc1ccccc1	-13.3	0.9	73.8*	0.3	12.4	11.2
Cc1ccc(Cn2cccc(NC(=O)NC3CCCCC3)c2=O)cc1	5.7	0.7	64.8*	0.4	33.2	-7.1
Cc1noc(/C=C/N(C)C)c1S(=O)(=O)N1CCC(C(=O)O)CC1	x	1	-19.0	1.2	0.5	x
CCC1CCCCN1C(=O)COc1cc(=O)n(C)c2ccccc12 (stereo not given)	0.9	0.9	59.2*	0.4	7.5	-0.2
Cc1ccc(N2CCN(CC(=O)Nc3c(C(=O)C4CC4)oc4ccccc34)CC2)cc1	4.6	1	-11.6	1.1	-0.4	-1.1
CCOCCCNC(=O)c1ccc(N(C)S(=O)(=O)c2ccc(OC)cc2)cc1	-5.9	0.2	19.1	0.8	78.1*	3.8
Cc1ccc(-c2noc(C3CCCN(C(=O)c4ccc(F)cc4F)C3)n2)cc1 (stereo not given)	-2.0	0.6	22.3	0.8	39.4	0.1
C=CCSc1ncccc1C(=O)O	3.4	0.9	6.8	0.9	9.8	-0.1
CCn1c(=O)c(C(=O)NCc2ccc(OC)cc2)c(O)c2ccccc21	-1.7	0.3	36.1	0.6	68.0*	5.6
CCN(CC)C(=O)CSc1nnc(CCNC(=O)OC(C)(C)C)o1	-5.1	1	28.1	0.7	-4.0	4.0
Cc1ncc(S(=O)(=O)c2ccc(Cl)cc2)c(-c2ccccc2)n1	9.2	0.5	37.1	0.6	45.7	-11.8
CCn1c(=O)c2c(n3cnnc13)-c1ccccc1CC21CCCCC1	6.1	0.7	16.4	0.8	27.3	-6.1
O=C(CN(C(=O)CCC(=O)Nc1nccs1)c1ccccc1F)NCC1CCCO1 (stereo not given)	-4.3	0.6	25.5	0.7	42.9	3.8
Cc1ccc(CNC(=O)CCS(=O)(=O)c2cc(Br)cc3c2N(C(=O)C2CC2)CC3)o1	x	0.1	48.0	0.5	88.6*	x
SMILES	sEH inh	CYP2C9 activ	CYP2C19 inh	CYP2C19 activ	CYP2C9 inh	sEH act
Cc1nn(C)c(C)c1Sc1ccc(Br)cc1	2.4	0.8	64.4*	0.4	24.7	-2.1
Cc1nn(C(=O)c2ccc3c(c2)OCO3)c(N)c1-c1ccccc1	0.4	0.5	-9.2	1.1	53.1*	-1.3
O=C(O)C1C(c2ccccc2)C(C(=O)Oc2ccccc2)C1c1ccccc1 (stereo not given)	0.8	1	-6.1	1.1	2.2	-3.0
COc1cccc(OC)c1C(=O)NN1CCCCC1	-7.7	1.1	-3.6	1	-12.6	7.9
O=c1[nH]c(SCc2n[nH]c(=S)n2-c2ccccc2)nc2ccccc12	4.8	0.2	73.2*	0.3	79.8*	-4.6
Cc1c(NS(=O)(=O)CC23CCC(CC2=O)C3(C)C)c(=O)n(-c2ccccc2)n1C (stereo not given)	-8.1	1	54.6*	0.5	-4.9	7.7
CCOC(=O)N1CCN(C(=O)CSc2nnc(-c3cccc(OC)c3)o2)CC1	-1.1	0.5	40.3	0.6	54.5*	4.7
COc1ccc(OC)c(S(=O)(=O)N2CCC(C(=O)NCC3CCCO3)CC2)c1 (stereo not given)	13.6	1.6	-10.3	1.1	-61.1	-13.7
Cc1cccc(C)c1NC(=O)CSc1nnc(-c2ccncc2)n1Cc1ccco1	x	0.3	72.7*	0.3	66.6*	x
CC12CCC(C(=O)N3CCN(c4ccccc4)CC3)(CC1=O)C2(C)C (stereo not given)	3.2	0.9	53.7*	0.5	12.8	-4.5
COc1c(F)c(F)c(C(=O)Nc2cccc(Cl)c2N2CCOCC2)c(F)c1F	-6.4	1.1	-12.3	1.1	-14.1	6.3
O=C(CSc1nnnn1Cc1ccccc1)Nc1ccc2c(c1)OCCO2	41.5	0.2	82.3*	0.2	83.4*	-41.7
Cc1cc(NCCOCCO)n2ncc(-c3ccc(Cl)cc3)c2n1	-0.7	0.7	29.3	0.7	27.7	4.0
CCCC(=O)Nn1cnc2c(c1=O)C1(CCCCC1)Cc1ccccc1-2	99.0*	0.4	50.2*	0.5	64.0*	-99.0
O=C(CSc1nc2c(sc3ccccc32)c(=O)n1CCO)NCc1ccco1	4.6	0.6	22.8	0.8	42.8	-7.4
CC(C)CCOP(=O)(c1ccc(N(C)C)cc1)C(O)c1ccccc1F (stereo not given)	-6.7	0.5	74.0*	0.3	48.1	6.2
O=C(CN(C(=O)CCC(=O)Nc1nccs1)c1ccc(F)cc1)NCc1ccco1	9.9	0.7	65.2*	0.3	32.4	-12.7
CCc1ccccc1NC(=O)c1cnc2scc(C)n2c1=O	7.9	x	x	x	x	-8.6
CC(C)CCNC(=O)C(c1ccco1)N(Cc1ccccc1)C(=O)c1snc(C(N)=O)c1N (stereo not given)	x	0.8	49.4	0.5	23.7	x
CN=C1CC(SC)=C1c1ccc(C)cc1	6.4	x	x	x	x	-4.3

Screening data: PubChem BioAssay, several laboratories
